PubChem BioAssay (NCI)
This is part of a sample that, as a whole, favours compounds with a hit. Of some 83,000 tested, about 20% had one in any assay.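 Cell lines were cultured in 96-well plates, exposed to a single compound concentration, and assessed for percent growth 48 hours later.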 The source made the active and inactive calls. Rule for the calls: active = growth percent below 10; inactive = the rest.

Columns and labels:
Assay in all cases: NCI-60 one-dose screen, 48 h (100 = growth as untreated, 0 = no growth, -100 = all killed)
Conditions in all cases: 10 µM unless noted
NCI-H23 lung = tested on: NCI-H23 lung
NCI-H226 lung = tested on: NCI-H226 lung
NCI-H322M lung = tested on: NCI-H322M lung
HOP-62 NSCLC = tested on: HOP-62 NSCLC
NCI-H460 lung = tested on: NCI-H460 lung
HOP-92 NSCLC = tested on: HOP-92 NSCLC
NCI-H522 lung = tested on: NCI-H522 lung
A549/ATCC NSCLC = tested on: A549/ATCC NSCLC
786-0 renal = tested on: 786-0 renal
COLO 205 colon = tested on: COLO 205 colon

Measured: growth

COc1ccc(Cl)cc1NC(=O)c1cc2c([nH]1)-c1nc(NC(=O)C(C)C)sc1CC2
inactive: NCI-H23 lung 83.5% | NCI-H226 lung 79.5% | NCI-H322M lung 92.8% | HOP-62 NSCLC 75.3% | NCI-H460 lung 106% | HOP-92 NSCLC 90% | NCI-H522 lung 63.7% | A549/ATCC NSCLC 91.1% | 786-0 renal 105% | COLO 205 colon 102%

c1cncc(-c2nc3ccccc3[nH]2)c1
inactive: NCI-H23 lung 84.4% | NCI-H226 lung 92.7% | NCI-H322M lung 101% | HOP-62 NSCLC 83.2% | NCI-H460 lung 105% | HOP-92 NSCLC 103% | NCI-H522 lung 99.8% | A549/ATCC NSCLC 93.9% | 786-0 renal 107% | COLO 205 colon 89.1%

COc1cc(C(=O)NNC(=O)c2ccccc2O)cc(OC)c1OC
inactive: NCI-H23 lung 101% | NCI-H226 lung 96.8% | NCI-H322M lung 93.5% | HOP-62 NSCLC 99.7% | NCI-H460 lung 102% | HOP-92 NSCLC 83% | NCI-H522 lung 61.9% | A549/ATCC NSCLC 82.9% | 786-0 renal 97.6% | COLO 205 colon 94.3%

COC(=O)Nc1nc2ccc(Sc3ccccc3)cc2[nH]1
active: NCI-H460 lung 6.37% | COLO 205 colon -14.7%
inactive: NCI-H23 lung 32.7% | NCI-H226 lung 19.9% | NCI-H322M lung 55.4% | HOP-62 NSCLC 29.4% | HOP-92 NSCLC 54.2% | NCI-H522 lung 13.4% | A549/ATCC NSCLC 13.4% | 786-0 renal 33.7%

O=c1c2ccccc2[nH]n1Cc1ccc2c(c1)OCO2
active: NCI-H460 lung 0.543%
inactive: NCI-H23 lung 106% | NCI-H226 lung 92.6% | NCI-H322M lung 97.6% | HOP-62 NSCLC 97.1% | HOP-92 NSCLC 90.2% | NCI-H522 lung 99.4% | A549/ATCC NSCLC 99.6% | 786-0 renal 93.3% | COLO 205 colon 116%

CC(=O)N[C@@H](CNC(=O)c1cc(NC(=O)c2cc(NC(=O)c3cc(NC(=O)c4nccn4C)cn3C)cn2C)cn1C)CC(=O)Nc1cn(C)c(C(=O)Nc2cc(C(=O)Nc3cc(C(=O)Nc4cc(C(=O)NCCCN(C)CCCNC(=O)c5cccc(C(=O)O)c5)n(C)c4)n(C)c3)n(C)c2)n1
inactive: NCI-H23 lung 89.9% | NCI-H226 lung 58.4% | NCI-H322M lung 57% | HOP-62 NSCLC 91.6% | NCI-H460 lung 10.6% | HOP-92 NSCLC 106% | NCI-H522 lung 39% | 786-0 renal 82.7% | COLO 205 colon 45.1%
active: A549/ATCC NSCLC -10.7%

NC(=O)C1=C[C@H]2[C@H]3C=C[C@@]2(O)C(=O)O[C@@H]3O1
inactive: NCI-H23 lung 67% | NCI-H226 lung 47.6% | NCI-H322M lung 93.8% | HOP-62 NSCLC 82.3% | NCI-H460 lung 99.2% | HOP-92 NSCLC 40.7% | NCI-H522 lung 63.3% | A549/ATCC NSCLC 80.7% | 786-0 renal 61.4% | COLO 205 colon 38.8%

Cc1[nH]n(C(=O)c2ccncc2)c(=O)c1N=Nc1ccc(S(=O)(=O)Nc2ccncn2)cc1
inactive: NCI-H23 lung 100% | NCI-H226 lung 90% | NCI-H322M lung 115% | HOP-62 NSCLC 76.6% | NCI-H460 lung 115% | HOP-92 NSCLC 54.7% | NCI-H522 lung 102% | A549/ATCC NSCLC 18.9% | COLO 205 colon 127%

CCN1CCN(Cc2ccc(NC(=O)Nc3cccc(-n4ccc5c(NC(=O)c6ccccc6)nccc54)c3)cc2C(F)(F)F)CC1
inactive: NCI-H23 lung 92.4% | NCI-H226 lung 99.5% | NCI-H322M lung 101% | HOP-62 NSCLC 72.6% | NCI-H460 lung 96.3% | HOP-92 NSCLC 60.5% | NCI-H522 lung 45.6% | A549/ATCC NSCLC 86.9% | 786-0 renal 108% | COLO 205 colon 65.7%

CN1CCN(CC(O)COc2c(Br)c(Br)c(Br)c3c2OC(C)(C)C3)CC1 (centres undefined)
inactive: NCI-H23 lung 82.4% | NCI-H226 lung 99.2% | NCI-H322M lung 73% | HOP-62 NSCLC 16.4% | NCI-H460 lung 23% | NCI-H522 lung 42.6% | A549/ATCC NSCLC 63.6% | 786-0 renal 11.8%
active: HOP-92 NSCLC -3.44% | COLO 205 colon -45.3%

O=C(/C=C/c1ccccc1)Oc1ccc(/C=C/c2cc(OC(=O)/C=C/c3ccccc3)cc(OC(=O)/C=C/c3ccccc3)c2)cc1
inactive: NCI-H23 lung 102% | NCI-H226 lung 91.4% | NCI-H322M lung 90.6% | HOP-62 NSCLC 82.9% | NCI-H460 lung 100% | HOP-92 NSCLC 95.8% | NCI-H522 lung 77% | A549/ATCC NSCLC 83.9% | 786-0 renal 102% | COLO 205 colon 97.4%

CCC1S/C(=N\N=C(/C)c2cc3ccccc3o2)N(c2ccccc2)C1=O (centres undefined)
inactive: NCI-H23 lung 93.6% | NCI-H226 lung 108% | NCI-H322M lung 92.2% | HOP-62 NSCLC 101% | NCI-H460 lung 123% | HOP-92 NSCLC 47% | NCI-H522 lung 88.3% | A549/ATCC NSCLC 113% | 786-0 renal 103% | COLO 205 colon 123%

CCOc1ccc(-n2c(-c3cc(OC)c(OC)c(OC)c3)nnc2-c2ccc(OC)cc2N)cc1
inactive: NCI-H23 lung 76.4% | NCI-H226 lung 80.1% | NCI-H322M lung 81.3% | HOP-62 NSCLC 78.3% | NCI-H460 lung 42.3% | HOP-92 NSCLC 73.1% | NCI-H522 lung 52.6% | A549/ATCC NSCLC 54.9% | 786-0 renal 89.5% | COLO 205 colon 51%

CC[C@@]1(O)C(=O)OCc2c1cc1n(c2=O)Cc2c-1nc1ccccc1c2/C=N/OC(C)(C)C
active: NCI-H23 lung -4.17% | NCI-H226 lung -78.7% | HOP-62 NSCLC -24.1% | NCI-H460 lung 1.16% | HOP-92 NSCLC -11.8% | NCI-H522 lung -47.8% | A549/ATCC NSCLC -11% | 786-0 renal 2.49% | COLO 205 colon -26.9%
inactive: NCI-H322M lung 12.4%
